D3 ag – activates the human D3 dopamine receptor; P35462; AID 652048; 410,000 tested, 0.58% active; max activation, %; D3R DiscoveRx beta-arrestin cells, luminescence, 90 min; in the data active means max activation above about 30%
Target sequence (P35462 whole entry, looked up): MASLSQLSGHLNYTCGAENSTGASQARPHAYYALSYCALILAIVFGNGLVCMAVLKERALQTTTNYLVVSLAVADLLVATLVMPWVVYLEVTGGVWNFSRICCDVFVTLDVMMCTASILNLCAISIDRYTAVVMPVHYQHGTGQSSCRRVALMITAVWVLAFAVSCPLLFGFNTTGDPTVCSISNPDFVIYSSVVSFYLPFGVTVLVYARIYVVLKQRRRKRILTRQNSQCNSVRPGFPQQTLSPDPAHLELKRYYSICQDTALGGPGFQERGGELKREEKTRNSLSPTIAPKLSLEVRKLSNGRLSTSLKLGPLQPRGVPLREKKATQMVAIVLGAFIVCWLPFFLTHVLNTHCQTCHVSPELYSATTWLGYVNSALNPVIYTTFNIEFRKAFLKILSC
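Agonist mode: compounds and dopamine controls were applied to plated cells for 90 min at 37 degrees C after an overnight attachment at 1500 cells/well. Luminescent read-out followed 30 - 60 minutes at room temperature with DiscoveRx detection reagent.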
MmCpn inh – blocks the Methanococcus maripaludis chaperonin Mm-Cpn; Potency, µM (highest dose often 76.9 µM), actives largely listed as inhibitors; AID 504842; 330,000 tested, 0.031% active; purified Mm-Cpn ATPase, ADP Transcreener TR-FRET; active means well fitted inhibition curve with a large enough effect; inconclusive means small, poorly fitted or top-dose-only effect; further: nearly all actives have a fitted effect of over 80% in size
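Eu-cryptate anti-ADP/ADP-d2 competition gives a ratio inversely related to ADP. Enzyme at 25 nM was pre-exposed to compound for 10 min, then given 10 uM ATP for 30 min, 37°C throughout.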
Rango complex inh – inhibitors of Rango-importin beta complex formation. Q14974. Rango CFP/YFP FRET sensor + importin beta, 45 min. Potency, µM (top dose mostly 92.2 µM). 340,000 tested, 0.031% active. AID 540263; further: nearly all actives have a fitted effect of over 15% in size
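FRET biosensor (snurportin 1 IBB flanked by EYFP and cerulean), 50 nM, with compound 5 min, then 0.125 microM importin beta in PBS, 1 mM DTT, 0.02% Tween-20, 0.1% BSA. CFP/YFP ratio read after 45 min at room temperature; pre-read flags interference.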
Rango release inh – prevents RanGTP from dissociating the Rango-importin beta complex; O95149+P62826; Biochemical FRET Rango-importin beta, RanGTP-induced dissociation; Potency, µM (top dose mostly 46.1 µM); 340,000 tested, 0.071% active; further: nearly all actives have a fitted effect of over 45% in size
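Rango FRET biosensor (snurportin-1 IBB flanked by N-terminal EYFP and C-terminal CFP10) at 0.1 uM, with 0.25 uM importin beta in PBS, 1mM DTT, 0.02% Tween-20, 0.1% BSA. 0.6 uM Ran, 2mM GTP and 0.2 uM RCC1 were then added for 45 min at room temperature. Inhibition read as loss of FRET rise.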
PTAP TSG101 blk – blocks PTAP/TSG101 interaction to inhibit HIV-1 budding; 340,000 tested, under 10 active; Fluorescence polarization, FITC-PTAP peptide / Tsg101 binding; Potency, µM (doses to about 115 µM), most hits filed as inhibitors; AID 493005; Q99816; active means well fitted inhibition curve with a large enough effect in the main read-out, with a control signal flat, not every such curve was filed as active; inconclusive means small, poorly fitted or top-dose-only effect, or effect the other way, or a change in a side signal; inactive means no such curve, though single readings can be large or run the other way
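Fluorescence polarization binding of Tsg101 binding domain (10 uM final) to FITC-labeled PTAP peptide (50 nM final) in HEPES pH 7.5 buffer with NaCl, Tween 20, EDTA, TCEP. Compounds added before peptide; binding 20 min at RT.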
DRD3 antagonist – blocks the human D3 dopamine receptor. 360,000 tested, 2.5% active. D3R cells, DiscoveRx beta-arrestin luminescence, antagonist mode; stronger effect = lower value. P35462. max response, negative = inhibition, %; in the data active means max response below about -50%; inconclusive means no clear call, values can overlap the other calls
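Cells plated overnight at 1500 cells/well, then exposed to library compounds with dopamine controls for 90 minutes at 37 degrees C. DiscoveRx reagent added for 30–60 minutes at room temperature; luminescence read, quantitative HTS format.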
Of the large screens only hits and unclear results are named; the others gave an inactive call. A selection: hits, their analogues and other compounds. The true share with any hit is near 2.9%. Unless noted, the call rests on the fitted dose curve.

COc1ccc(-c2cnc(N)n2C)cc1	Rango complex inh inconclusive
O=C(Oc1c(CN2CCOCC2)cc(Cl)c2cccnc12)c1ccccc1F	DRD3 antagonist -85
Cc1ccc(C(C)C)c(OCC(O)CN(C)Cc2ccccc2)c1 (stereo not given)	none
Cc1cccc(N(CC(=O)NC2CCCC2)C(=O)CCC(=O)Nc2cc(C)on2)c1	D3 ag 32
COc1ccc(Oc2cc(C)c3ccccc3n2)cc1	D3 ag 30, Rango complex inh inconclusive
Cc1ccc(C(NC(=O)C2CCN(Cc3ccc(Oc4ccccc4)cc3)CC2)c2ccccn2)cc1 (stereo not given)	DRD3 antagonist -83 (no result: MmCpn inh, Rango complex inh, Rango release inh, PTAP TSG101 blk)
COc1ccc(CNC(C)CCc2ccccc2)cc1 (stereo not given)	DRD3 antagonist -55
COc1cccc(NC(=S)N(CCN(C)C)Cc2cccs2)c1	none
Nc1ccn(CC(=O)NCCCc2ccccc2)c(=O)n1	none
O=C(Nc1ccc(O)cc1)c1ccc2c(c1)C(=O)N(Cc1ccccc1)C2=O	none
COc1cc(NC(=O)CN2CCCN(S(=O)(=O)c3ccc(F)cc3)CC2)cc(OC)c1	none (no result: MmCpn inh, Rango complex inh, Rango release inh, PTAP TSG101 blk, DRD3 antagonist)
Cn1c(-c2ccccc2)cnc1N	DRD3 antagonist -117
CCC(Cc1ccccc1)NS(=O)(=O)c1c(C)nc2scc(C)n2c1=O (stereo not given)	none
O=C(NC1CCCC1)c1ccc2c(c1)N(Cc1c(F)cccc1Cl)C(=O)c1ccccc1S2	none (no result: MmCpn inh, Rango complex inh, Rango release inh, PTAP TSG101 blk, DRD3 antagonist)
CSc1ncnc2c1ncn2CCCN1CCN(c2ncccn2)CC1	D3 ag 38 (no result: MmCpn inh, Rango complex inh, Rango release inh, PTAP TSG101 blk)
CCCOc1ccc(C(=O)CCNc2ccc(C)c(Cl)c2)cc1	DRD3 antagonist -83.7
